Data reported in publication PMC11006913.
Numbering of substitutions follows the chain as printed.

Legend:
Assay in all cases: PBM; 200 nM protein, PBS
Conditions in all cases: dsDNA, one strand shown
HOXB9 [1] = target: HOXB9 (Homo sapiens, UniProt P17482 171-250, T197M)
HOXB9 [2] = target: HOXB9 (Homo sapiens, UniProt P17482 171-250)
HOXB9 [3] = target: HOXB9 (Homo sapiens, UniProt P17482 171-250, R186Q)
HOXA2 [4] = target: HOXA2 (Homo sapiens, UniProt O43364 129-215, R185T)
HOXA2 [5] = target: HOXA2 (Homo sapiens, UniProt O43364 129-215, R185K)
Sequence of HOXA2 (Homo sapiens, UniProt O43364 129-215, R185K) (O43364 129-215 R185K): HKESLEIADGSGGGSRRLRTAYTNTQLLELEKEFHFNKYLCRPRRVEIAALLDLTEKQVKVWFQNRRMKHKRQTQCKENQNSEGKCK

HOXA2 [6] = target: HOXA2 (Homo sapiens, UniProt O43364 129-215, Y150S)
Sequence of HOXA2 (Homo sapiens, UniProt O43364 129-215, Y150S) (O43364 129-215 Y150S): as the sequence (O43364 129-215 R185K) above, with Y22S, K57R counted along it

HOXA2 [7] = target: HOXA2 (Homo sapiens, UniProt O43364 129-215)
Sequence of HOXA2 (Homo sapiens, UniProt O43364 129-215) (O43364 129-215): as the sequence (O43364 129-215 R185K) above, with K57R counted along it

SIX6 [8] = target: T1, SIX6 (Homo sapiens, UniProt O95475 114-200, L167I)
T1 sequence: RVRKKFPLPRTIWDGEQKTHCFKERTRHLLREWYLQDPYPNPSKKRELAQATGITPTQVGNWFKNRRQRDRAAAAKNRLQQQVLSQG

SIX6 [9] = target: T2, SIX6 (Homo sapiens, UniProt O95475 114-200, L143V)
T2 sequence: T1 sequence with L30V, I54L

SIX6 [10] = target: T3, SIX6 (Homo sapiens, UniProt O95475 114-200, H141N)
T3 sequence: T1 sequence with H28N, I54L

SIX6 [11] = target: T4, SIX6 (Homo sapiens, UniProt O95475 114-200, T165P)
T4 sequence: T1 sequence with T52P, I54L

SIX6 [12] = target: T5, SIX6 (Homo sapiens, UniProt O95475 114-200, L167M)
T5 sequence: T1 sequence with I54M

SIX6 [13] = target: T6, SIX6 (Homo sapiens, UniProt O95475 114-200, L143M)
T6 sequence: T1 sequence with L30M, I54L

SIX6 [14] = target: T7, SIX6 (Homo sapiens, UniProt O95475 114-200, L143I)
T7 sequence: T1 sequence with L30I, I54L

SIX6 [15] = target: T8, SIX6 (Homo sapiens, UniProt O95475 114-200, T165G)
T8 sequence: T1 sequence with T52G, I54L

SIX6 [16] = target: T9, SIX6 (Homo sapiens, UniProt O95475 114-200, T139Q)
T9 sequence: T1 sequence with T26Q, I54L

SIX6 [17] = target: T10, SIX6 (Homo sapiens, UniProt O95475 114-200, T165A)
T10 sequence: T1 sequence with T52A, I54L

SIX6 [18] = target: T11, SIX6 (Homo sapiens, UniProt O95475 114-200, L167V)
T11 sequence: T1 sequence with I54V

SIX6 [19] = target: T12, SIX6 (Homo sapiens, UniProt O95475 114-200)
T12 sequence: T1 sequence with I54L

SIX6 [20] = target: T13, SIX6 (Homo sapiens, UniProt O95475 114-200, T165I)
T13 sequence: T1 sequence with T52I, I54L

Sequence of HOXB9 (Homo sapiens, UniProt P17482 171-250) (P17482 171-250): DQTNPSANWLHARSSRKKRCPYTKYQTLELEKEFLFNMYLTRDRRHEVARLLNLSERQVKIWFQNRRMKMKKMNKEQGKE
Sequence of HOXB9 (Homo sapiens, UniProt P17482 171-250, R186Q) (P17482 171-250 R186Q): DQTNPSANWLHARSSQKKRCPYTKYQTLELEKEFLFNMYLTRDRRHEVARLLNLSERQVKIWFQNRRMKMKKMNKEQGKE
Sequence of HOXB9 (Homo sapiens, UniProt P17482 171-250, T197M) (P17482 171-250 T197M): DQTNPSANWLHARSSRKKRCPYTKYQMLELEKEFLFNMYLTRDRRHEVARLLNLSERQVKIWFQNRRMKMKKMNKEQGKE
Sequence of HOXA2 (Homo sapiens, UniProt O43364 129-215, R185T) (O43364 129-215 R185T): as the sequence (O43364 129-215 R185K) above, with K57T counted along it

## GCAGGCCC
HOXB9 [1]
  binding signal: 8.19 upbm affinity estimate (log intensity, higher = more binding, comparable within an allelic series)
HOXB9 [2]
  binding signal: 8.31 upbm affinity estimate (log intensity, higher = more binding, comparable within an allelic series)
HOXB9 [3]
  binding signal: 8.26 upbm affinity estimate (log intensity, higher = more binding, comparable within an allelic series)

## ATAAATTG
HOXB9 [1]
  binding signal: 9.96 upbm affinity estimate (log intensity, higher = more binding, comparable within an allelic series)

## CAATCAAC
HOXB9 [1]
  binding signal: 9.17 upbm affinity estimate (log intensity, higher = more binding, comparable within an allelic series)
HOXB9 [2]
  binding signal: 9.95 upbm affinity estimate (log intensity, higher = more binding, comparable within an allelic series)
HOXB9 [3]
  binding signal: 9.93 upbm affinity estimate (log intensity, higher = more binding, comparable within an allelic series)

## GGACCTAC
HOXB9 [1]
  binding signal: 8.72 upbm affinity estimate (log intensity, higher = more binding, comparable within an allelic series)
HOXB9 [2]
  binding signal: 8.47 upbm affinity estimate (log intensity, higher = more binding, comparable within an allelic series)
HOXB9 [3]
  binding signal: 8.62 upbm affinity estimate (log intensity, higher = more binding, comparable within an allelic series)

## CGGCGCCA
HOXB9 [1]
  binding signal: 8.53 upbm affinity estimate (log intensity, higher = more binding, comparable within an allelic series)
HOXB9 [2]
  binding signal: 8.36 upbm affinity estimate (log intensity, higher = more binding, comparable within an allelic series)
HOXB9 [3]
  binding signal: 8.51 upbm affinity estimate (log intensity, higher = more binding, comparable within an allelic series)

## CCTTCGCG
HOXB9 [1]
  binding signal: 8.71 upbm affinity estimate (log intensity, higher = more binding, comparable within an allelic series)
HOXB9 [2]
  binding signal: 8.45 upbm affinity estimate (log intensity, higher = more binding, comparable within an allelic series)
HOXB9 [3]
  binding signal: 8.78 upbm affinity estimate (log intensity, higher = more binding, comparable within an allelic series)

## AGCATCCG
HOXB9 [1]
  binding signal: 8.64 upbm affinity estimate (log intensity, higher = more binding, comparable within an allelic series)
HOXB9 [2]
  binding signal: 8.73 upbm affinity estimate (log intensity, higher = more binding, comparable within an allelic series)
HOXB9 [3]
  binding signal: 8.71 upbm affinity estimate (log intensity, higher = more binding, comparable within an allelic series)

## CCGCAGCC
HOXB9 [1]
  binding signal: 8.52 upbm affinity estimate (log intensity, higher = more binding, comparable within an allelic series)
HOXB9 [2]
  binding signal: 8.38 upbm affinity estimate (log intensity, higher = more binding, comparable within an allelic series)
HOXB9 [3]
  binding signal: 8.47 upbm affinity estimate (log intensity, higher = more binding, comparable within an allelic series)

## GAACCGGC
HOXB9 [1]
  binding signal: 8.52 upbm affinity estimate (log intensity, higher = more binding, comparable within an allelic series)
HOXA2 [4]
  binding signal: 7.08 upbm affinity estimate (log intensity, higher = more binding, comparable within an allelic series)
HOXB9 [2]
  binding signal: 8.43 upbm affinity estimate (log intensity, higher = more binding, comparable within an allelic series)
HOXA2 [5]
  binding signal: 10.2 upbm affinity estimate (log intensity, higher = more binding, comparable within an allelic series)
HOXB9 [3]
  binding signal: 8.48 upbm affinity estimate (log intensity, higher = more binding, comparable within an allelic series)
HOXA2 [6]
  binding signal: 10.4 upbm affinity estimate (log intensity, higher = more binding, comparable within an allelic series)
HOXA2 [7]
  binding signal: 7.09 upbm affinity estimate (log intensity, higher = more binding, comparable within an allelic series)

## CGCGCCCC
HOXB9 [1]
  binding signal: 8.45 upbm affinity estimate (log intensity, higher = more binding, comparable within an allelic series)
HOXA2 [4]
  binding signal: 7.42 upbm affinity estimate (log intensity, higher = more binding, comparable within an allelic series)
HOXB9 [2]
  binding signal: 8.02 upbm affinity estimate (log intensity, higher = more binding, comparable within an allelic series)
HOXA2 [5]
  binding signal: 10.1 upbm affinity estimate (log intensity, higher = more binding, comparable within an allelic series)
HOXB9 [3]
  binding signal: 8.34 upbm affinity estimate (log intensity, higher = more binding, comparable within an allelic series)
HOXA2 [6]
  binding signal: 10.2 upbm affinity estimate (log intensity, higher = more binding, comparable within an allelic series)
HOXA2 [7]
  binding signal: 7.21 upbm affinity estimate (log intensity, higher = more binding, comparable within an allelic series)

## CTGCCGGC
HOXB9 [1]
  binding signal: 8.63 upbm affinity estimate (log intensity, higher = more binding, comparable within an allelic series)
HOXB9 [2]
  binding signal: 8.65 upbm affinity estimate (log intensity, higher = more binding, comparable within an allelic series)
HOXB9 [3]
  binding signal: 8.68 upbm affinity estimate (log intensity, higher = more binding, comparable within an allelic series)

## GAAGCGGC
HOXB9 [1]
  binding signal: 8.49 upbm affinity estimate (log intensity, higher = more binding, comparable within an allelic series)
HOXB9 [2]
  binding signal: 8.36 upbm affinity estimate (log intensity, higher = more binding, comparable within an allelic series)
HOXB9 [3]
  binding signal: 8.37 upbm affinity estimate (log intensity, higher = more binding, comparable within an allelic series)

## AAGTTATC
HOXB9 [1]
  binding signal: 9.1 upbm affinity estimate (log intensity, higher = more binding, comparable within an allelic series)
HOXB9 [2]
  binding signal: 9.66 upbm affinity estimate (log intensity, higher = more binding, comparable within an allelic series)

## CCGGACGC
HOXB9 [1]
  binding signal: 8.6 upbm affinity estimate (log intensity, higher = more binding, comparable within an allelic series)
HOXB9 [2]
  binding signal: 8.5 upbm affinity estimate (log intensity, higher = more binding, comparable within an allelic series)
HOXB9 [3]
  binding signal: 8.59 upbm affinity estimate (log intensity, higher = more binding, comparable within an allelic series)

## CGCTACCG
HOXB9 [1]
  binding signal: 8.45 upbm affinity estimate (log intensity, higher = more binding, comparable within an allelic series)
HOXB9 [2]
  binding signal: 8.54 upbm affinity estimate (log intensity, higher = more binding, comparable within an allelic series)
HOXB9 [3]
  binding signal: 8.56 upbm affinity estimate (log intensity, higher = more binding, comparable within an allelic series)

## ATGGTGTC
SIX6 [8]
  binding signal: 9.97 upbm affinity estimate (log intensity, higher = more binding, comparable within an allelic series)

## GGGGGCCA
SIX6 [8]
  binding signal: 8.93 upbm affinity estimate (log intensity, higher = more binding, comparable within an allelic series)
SIX6 [9]
  binding signal: 8.85 upbm affinity estimate (log intensity, higher = more binding, comparable within an allelic series)
SIX6 [10]
  binding signal: 8.92 upbm affinity estimate (log intensity, higher = more binding, comparable within an allelic series)
SIX6 [11]
  binding signal: 8.83 upbm affinity estimate (log intensity, higher = more binding, comparable within an allelic series)
SIX6 [12]
  binding signal: 9.04 upbm affinity estimate (log intensity, higher = more binding, comparable within an allelic series)
SIX6 [13]
  binding signal: 9.04 upbm affinity estimate (log intensity, higher = more binding, comparable within an allelic series)
SIX6 [14]
  binding signal: 8.87 upbm affinity estimate (log intensity, higher = more binding, comparable within an allelic series)
SIX6 [15]
  binding signal: 8.92 upbm affinity estimate (log intensity, higher = more binding, comparable within an allelic series)
SIX6 [16]
  binding signal: 9.03 upbm affinity estimate (log intensity, higher = more binding, comparable within an allelic series)
SIX6 [17]
  binding signal: 9.09 upbm affinity estimate (log intensity, higher = more binding, comparable within an allelic series)
SIX6 [18]
  binding signal: 9.02 upbm affinity estimate (log intensity, higher = more binding, comparable within an allelic series)
SIX6 [19]
  binding signal: 9.03 upbm affinity estimate (log intensity, higher = more binding, comparable within an allelic series)
SIX6 [20]
  binding signal: 9.05 upbm affinity estimate (log intensity, higher = more binding, comparable within an allelic series)

## CGGGCCGC
SIX6 [8]
  binding signal: 9.03 upbm affinity estimate (log intensity, higher = more binding, comparable within an allelic series)
SIX6 [9]
  binding signal: 8.81 upbm affinity estimate (log intensity, higher = more binding, comparable within an allelic series)
SIX6 [10]
  binding signal: 9.05 upbm affinity estimate (log intensity, higher = more binding, comparable within an allelic series)
SIX6 [11]
  binding signal: 8.75 upbm affinity estimate (log intensity, higher = more binding, comparable within an allelic series)
SIX6 [12]
  binding signal: 8.94 upbm affinity estimate (log intensity, higher = more binding, comparable within an allelic series)
SIX6 [13]
  binding signal: 8.95 upbm affinity estimate (log intensity, higher = more binding, comparable within an allelic series)
SIX6 [14]
  binding signal: 8.91 upbm affinity estimate (log intensity, higher = more binding, comparable within an allelic series)
SIX6 [15]
  binding signal: 8.87 upbm affinity estimate (log intensity, higher = more binding, comparable within an allelic series)
SIX6 [16]
  binding signal: 8.94 upbm affinity estimate (log intensity, higher = more binding, comparable within an allelic series)
SIX6 [17]
  binding signal: 9.01 upbm affinity estimate (log intensity, higher = more binding, comparable within an allelic series)
SIX6 [18]
  binding signal: 8.94 upbm affinity estimate (log intensity, higher = more binding, comparable within an allelic series)
SIX6 [19]
  binding signal: 9.02 upbm affinity estimate (log intensity, higher = more binding, comparable within an allelic series)
SIX6 [20]
  binding signal: 8.91 upbm affinity estimate (log intensity, higher = more binding, comparable within an allelic series)
